High-throughput results as filed in PubChem.
BH1578 lux ind = inducers of Vibrio cholerae quorum light production without autoinducers, primary screen, BH1578 luxS cqsA deficient, single point; V. cholerae BH1578 lux reporter, luminescence, 6 h; activation, % at 18.7 µM; 350,000 tested, 0.16% active; AID 588436, 2011; in the data active means activation mostly above about 9.7%, no sharp cut-off
GDH-TPI counter-1 = GDH-TPI coupling enzyme inhibitors, primary screen, artefact control for M. tuberculosis FBA inhibitor project, biochemical, absorbance, full deck; inhibition, % at 4.8 µM; 360,000 tested, 1.2% active; GDH-TPI coupled enzyme counterscreen, NADH absorbance; AID 588335, 2011; in the data active means inhibition above about 30%;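 further: 0% = DMSO wells and 100% = wells lacking the enzyme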
FBA Mtb inh = Mtb FBA enzyme inhibitors, primary screen, biochemical, fluorescence, strain H37Rv. purified M. tuberculosis FBA, fluorescence read-out. inhibition, % at 1 µM. 360,000 tested, 2.3% active. AID 588726, 2011;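 further: 0% = vehicle and 100% = reference inhibitor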
Target sequence (P9WQA3 whole entry, looked up): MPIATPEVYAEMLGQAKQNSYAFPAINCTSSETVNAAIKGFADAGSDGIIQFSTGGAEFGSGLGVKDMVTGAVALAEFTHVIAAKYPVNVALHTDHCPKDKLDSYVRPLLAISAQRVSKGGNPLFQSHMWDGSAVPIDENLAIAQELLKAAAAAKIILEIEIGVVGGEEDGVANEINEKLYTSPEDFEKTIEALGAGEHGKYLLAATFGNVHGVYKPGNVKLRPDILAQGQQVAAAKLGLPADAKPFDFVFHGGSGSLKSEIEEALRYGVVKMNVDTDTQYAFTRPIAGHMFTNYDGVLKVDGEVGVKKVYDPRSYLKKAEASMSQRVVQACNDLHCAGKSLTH
CCHFV vOTU inh = CCHFV vOTU protease inhibitors, primary screen, biochemical, Pep-AMC substrate, fluorescence; Crimean-Congo hemorrhagic fever virus L polyprotein viral ovarian tumor (vOTU) protease …; inhibition, % at 11.5 µM; 370,000 tested, 0.55% active; AID 651958, 2012; in the data active means inhibition above about 30%; further: 0% = vehicle wells with enzyme and 100% = no enzyme wells
Mtb FBA confirm = M. tuberculosis aldolase blockers, biochemical, fluorescence, strain H37Rv, confirmation. purified M. tuberculosis FBA, fluorescence read-out. shares compounds with FBA Mtb inh. 5,600 tested, 78% active. AID 651616, 2012. inhibition, % at 1 µM;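 further: 0% = vehicle wells and 100% = reference inhibitor wells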
GDH-TPI counter-2 = GDH-TPI coupling enzyme inhibitors, artefact control for M. tuberculosis FBA inhibitor project, biochemical, fluorescence, high throughput | inhibition, % at 1 µM | GDH-TPI coupled enzyme counterscreen | 5,600 tested, 81% active | shares compounds with FBA Mtb inh; in the data active means inhibition above about 10%
GDH-TPI DR = GDH-TPI coupling enzyme inhibitors, dose response, artefact control for M. tuberculosis FBA inhibitor project, biochemical, fluorescence, IC50 | 170 tested, 79% active | shares compounds with FBA Mtb inh | IC50, µM | AID 652145, 2013 | GDH-TPI coupled enzyme assay, artifact counterscreen; call rule not given here
* hit, by the source's call; i = inactive; · = no result shown; + = active, no number. A selection: hits, their analogues and other compounds. The true share with any hit is near 3.9%. Unless noted, no stated cut-off is given here; in the data, active means inhibition above about 27%; inactive means the rest.

SMILES | BH1578 lux ind | GDH-TPI counter-1 | FBA Mtb inh | CCHFV vOTU inh | Mtb FBA confirm | GDH-TPI counter-2 | others
CCCC1C2CN(C(C)C)CC=C2C(C#N)=C(N)C1(C#N)C#N (stereo not given) | 1 | 16 | 46* | -30 | 26 | 29*
Cn1c(/C=N/Nc2nc3ccccc3[nH]2)nc2ccccc21 | 0 | 9 | 3 | 22 | · | ·
CC(C)Cn1c(N)c(C(=O)NCC2CCCO2)c2nc3ccccc3nc21 (stereo not given) | -1 | 20 | 85* | -93 | 60* | 35*
CCCn1nnc(NC(=S)NC(=O)c2cccs2)n1 | i | 4 | 37* | -3 | 39* | 25*
COc1ccc(C2CC(=O)C(c3ccc(C)cc3)=CN2Cc2ccccc2)cc1 (stereo not given) | · | · | · | 4 | · | ·
Cc1ccc(S(=O)(=O)N2CCC(C(=O)N3CCc4ccccc43)CC2)cc1 | -2 | 7 | 0 | 13 | · | ·
CC(C)(C)c1ccc(OCC(=O)N/N=C/c2ccc(N3CCOCC3)cc2)cc1 | 0 | 23 | 27* | 12 | 62* | 43*
CCCCc1cc(=O)oc2cc(OCC(=O)N[C@@H](Cc3ccccc3)C(=O)O)ccc12 | 0 | 19 | 19 | -5 | · | ·
CC1CCN(C(=O)COC(=O)c2ccccc2NCCO)CC1 | i | 14 | 92* | -125 | 131* | 112*
COc1cc(NC(=O)CSc2ccc3c(c2)OCCO3)cc(OC)c1OC | i | -3 | 1 | 4 | · | ·
COc1ccc(-c2nc(C#N)c(N3CC(C)OC(C)C3)o2)cc1OC (stereo not given) | i | 6 | 61* | -25 | 98* | 85*
CCC(=O)Nc1ccc2c(c1)nc1n2CCN(CCOC)C1 | i | 3 | 33* | -29 | 1 | -1
CCOc1ccc(-c2nc(C#N)c(N3CCN(CC)CC3)o2)cc1 | i | 28 | 59* | -9 | 44* | 49*
CC(=O)Nc1cncc(-c2ccc(CN(C)C)cc2)n1 | 0 | 6 | 5 | -3 | · | ·
O=C(N/N=C\c1cn[nH]c1-c1ccccc1)c1ccc([N+](=O)[O-])cc1 | 0 | 23 | 0 | 0 | · | ·
CCN1C(=O)CS/C1=N\S(=O)(=O)c1ccc(C)cc1 | -3 | 4 | 47* | -8 | 77* | 79*
COc1ccc2oc(C(=O)OCC(=O)Nc3ccc(N4CCOCC4)cc3)c(C)c2c1 | i | 6 | 7 | -11 | · | ·
Cc1ccc(Cn2cc(CN3CC(N(C)C)CS3(=O)=O)nn2)cc1 (stereo not given) | · | · | · | 9 | · | ·
CCCc1cc(=O)oc2c(C)c(OCC(=O)N3CCC(C(=O)O)(c4ccccc4)CC3)ccc12 | 0 | 8 | 32* | -13 | 103* | 91*
COC(=O)c1ccc(C(=O)OC)c(NS(=O)(=O)c2ccc(NC(C)=O)cc2)c1 | -5 | 4 | 34* | -68 | 71* | 62*
O=S(=O)(Nc1cccc(-c2cn3c(n2)SCC3)c1)c1cccs1 | i | 0 | 32* | -2 | 98* | 96*
O=S(=O)(Nc1ccc2nc(N3CCOCC3)sc2c1)c1ccc(Cl)cc1 | i | 3 | 0 | 3 | · | ·
CCOC(=O)c1sc2nc(C(C)C)c3c(c2c1N)CC(C)(C)OC3 | i | 4 | 6 | -13 | · | ·
Cc1nn(C(C)(C)C)c(C)c1/C=N/OC(=O)Nc1ccc(Cl)c(Cl)c1 | 0 | -3 | 1 | -10 | · | ·
CC(C)n1c(=O)c2ccccc2n1Cc1cn(CCc2c[nH]c3ccccc23)nn1 | · | · | 5 | 15 | · | ·
CC(=O)c1sc(NC(=O)c2cc(S(=O)(=O)N3CCOCC3)ccc2F)nc1C | 2 | 27 | -3 | 18 | · | ·
CCC(=O)N1CCCC(C(=O)Nc2ccc3cn[nH]c3c2)CC1 (stereo not given) | 0 | 12 | 0 | -1 | · | ·
Cc1csc2ncc(C(=O)Nc3ccon3)c(=O)n12 | i | 19 | 55* | -36 | 124* | 105*
O=c1[nH]c(CN(CCO)CCO)nc2c1C1(CCCCC1)Cc1ccccc1-2 | -1 | 16 | 1 | -3 | · | ·
